Consider six molecules from PubChem BioAssay.

Assay [1] in a line: E. coli DRC41 culture turbidity changes, primary screen, E. coli filamentation inducer project, strain DRC41, OD650, 48 h (AID 1152).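 Note: E. coli MC1000 strain DRC41 lacking acrAB efflux pump and sulA.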 To be noted: E. coli DRC41 (acrAB sulA), higher = more signal, called active from +8 up or from −8 down.
The nature of assay [2]: small-molecule binders of probe aLefty1, primary screen, biochemical, small-molecule microarray, 635/667 nm fluorescence (AID 1153).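 Note: score merges spot fluorescence with signal-to-noise ratio from the scanned slide images.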 To be noted: higher = more signal.
Assay [3] in a line: PSAC antagonists in infected red cells, primary screen, cell-based, P. falciparum Indochina, OD700, 1 h (AID 1154). The note with it: P. falciparum Indochina infected RBC osmotic lysis, higher = more signal, called active from +8 up or from −8 down.
Assay [4] can be described thus: PSAC antagonists in infected red cells, primary screen, cell-based, P. falciparum Indochina, OD700, 2 h (AID 1155).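 Note: lysis reports solute entry through the parasite surface anion channel PSAC; channel blockers reduce lysis of infected cells.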 The note with it: P. falciparum Indochina infected erythrocytes, osmotic lysis OD700; higher = more signal, called active from +8 up or from −8 down.
Assay [5] can be described thus: osmotic lysis modulators in infected erythrocytes, primary screen, PSAC antagonist project, cell-based, P. falciparum Indochina, OD700, 3 h (AID 1156). To be noted: higher = more signal, called active from +8 up or from −8 down.
Assay [6] is described as follows: PSAC antagonists in infected red cells, primary screen, cell-based, P. falciparum Indochina, OD700, 18 h (AID 1157). The note with it: P. falciparum Indochina infected erythrocytes, osmotic lysis OD700, 18 h; higher = more signal, called active from +8 up or from −8 down.
A short description of assay [7]: modulators of S6 phosphorylation in cells, primary screen, cell-based, A549, cytoblot, luminescence, serum-stimulated (AID 1158).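 Note: serum-stimulated A549 lung adenocarcinoma cells; signal is phosphorylated S6 detected by cytoblot immunostaining with HRP secondary.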 To be noted: A549 phospho-S6 cytoblot, 5 h, higher = more signal.
For assay [8], the target named is NADPH oxidase 2 (Homo sapiens) (UniProt P04839). Description: NOX2-dependent H2O2 signal modulators, primary screen, NOX inhibitor project, cell-based, HEK293-NOX2, PMA-stimulated, Amplex Red fluorescence (AID 1159). Note: test concentration not given here. The note with it: 45 min, higher = more signal, called active from +8 up or from −8 down.
Sequence of NADPH oxidase 2 (Homo sapiens) (P04839 whole entry, looked up): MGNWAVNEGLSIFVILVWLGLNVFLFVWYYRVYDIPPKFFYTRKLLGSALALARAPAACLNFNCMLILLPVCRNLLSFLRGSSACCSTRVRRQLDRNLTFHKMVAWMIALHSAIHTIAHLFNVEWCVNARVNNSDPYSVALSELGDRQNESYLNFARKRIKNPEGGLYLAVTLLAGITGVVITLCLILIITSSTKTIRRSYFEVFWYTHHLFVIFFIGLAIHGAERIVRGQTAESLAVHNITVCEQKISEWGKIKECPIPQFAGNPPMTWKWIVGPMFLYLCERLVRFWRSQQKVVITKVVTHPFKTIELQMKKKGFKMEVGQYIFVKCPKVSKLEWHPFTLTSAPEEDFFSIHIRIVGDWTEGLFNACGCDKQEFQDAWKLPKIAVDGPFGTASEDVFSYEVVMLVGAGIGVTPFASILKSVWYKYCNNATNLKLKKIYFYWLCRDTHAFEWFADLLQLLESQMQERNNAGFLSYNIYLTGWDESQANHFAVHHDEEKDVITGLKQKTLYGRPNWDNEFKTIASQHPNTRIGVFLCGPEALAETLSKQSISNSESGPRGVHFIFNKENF
The target in assay [9] is NADPH oxidase 4 (Homo sapiens) (UniProt Q9NPH5). Description: NOX4-dependent H2O2 signal modulators, primary screen, NOX inhibitor project, cell-based, HEK293-NOX4, tetracycline-induced, Amplex Red fluorescence (AID 1160). The note with it: 45 min, higher = more signal, called active from +8 up or from −8 down.
Sequence of NADPH oxidase 4 (Homo sapiens) (Q9NPH5 whole entry, looked up): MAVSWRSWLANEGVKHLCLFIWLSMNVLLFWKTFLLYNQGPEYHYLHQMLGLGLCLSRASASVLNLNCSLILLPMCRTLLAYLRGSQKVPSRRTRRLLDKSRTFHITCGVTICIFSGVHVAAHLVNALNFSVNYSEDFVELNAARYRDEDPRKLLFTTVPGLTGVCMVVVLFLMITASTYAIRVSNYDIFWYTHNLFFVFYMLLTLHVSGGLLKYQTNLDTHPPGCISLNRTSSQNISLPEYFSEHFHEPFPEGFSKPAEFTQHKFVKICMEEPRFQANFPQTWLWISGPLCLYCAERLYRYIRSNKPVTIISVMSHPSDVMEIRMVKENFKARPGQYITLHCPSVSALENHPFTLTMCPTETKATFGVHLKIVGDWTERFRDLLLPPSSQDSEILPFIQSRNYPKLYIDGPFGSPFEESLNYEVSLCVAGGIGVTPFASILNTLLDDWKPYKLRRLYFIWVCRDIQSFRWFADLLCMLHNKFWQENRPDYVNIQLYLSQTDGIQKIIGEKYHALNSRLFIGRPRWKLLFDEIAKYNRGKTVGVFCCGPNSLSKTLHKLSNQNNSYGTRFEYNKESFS
Assay [10] addresses NADPH oxidase 5 (Homo sapiens) (UniProt Q96PH1). Description: NOX5-dependent H2O2 signal modulators, primary screen, NOX inhibitor project, cell-based, HEK293-NOX5, Amplex Red fluorescence (AID 1161). To be noted: HEK293-NOX5, ionomycin, 45 min, higher = more signal.
Assay [11] is described as follows: A549 cell viability effects, profiling panel, calcein-AM fluorescence, 48 h, basal (AID 1162). Note: test concentration not given here. To be noted: higher = more signal.
A short description of assay [12]: adipocyte viability effects, profiling panel, cell-based, 3T3-L1 adipocytes, calcein-AM fluorescence, 48 h, basal (AID 1163). Note: test concentration not given here. To be noted: 3T3-L1 adipocytes viability, higher = more signal.
Assay [13] is described as follows: HepG2 cell viability effects, profiling panel, calcein-AM fluorescence, 48 h, basal (AID 1164). Note: test concentration not given here. To be noted: higher = more signal.
A short description of assay [14]: MM1S cell viability effects, profiling panel, calcein-AM fluorescence, 48 h, basal (AID 1165).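 Note: viability of MM1S multiple myeloma cells under basal unstimulated conditions; test concentration not given here.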 The note with it: higher = more signal.
A short description of assay [15]: basal RPMI8226 viability, no added stimulus, profiling panel, cell-based, calcein-AM fluorescence, 48 h, PK04 Diversity Set (AID 1166).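 Note: cells grown under basal conditions without added stimulus; test concentration not given here.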 To be noted: RPMI8226 myeloma viability, higher = more signal.
A short description of assay [16]: basal HepG2 mitochondrial membrane potential changes, profiling panel, cell-based, JC-1 fluorescence, 24 h, 100 nL compound (AID 1167). Note: test concentration not given here. To be noted: higher = more signal.
Assay [17] can be described thus: basal 3T3-L1 adipocyte mitochondrial potential changes, profiling panel, cell-based, JC-1 fluorescence, 3T3-L1 adipocytes, 24 h, 100 nL compound (AID 1168). Note: test concentration not given here. The note with it: JC-1 mitochondrial fluorescence, higher = more signal, called active from +8 up or from −8 down.
Assay [18] in a line: basal RPMI8226 mitochondrial membrane potential changes, profiling panel, cell-based, JC-1 fluorescence, 24 h, 100 nL compound (AID 1169). Note: test concentration not given here. To be noted: RPMI8226 myeloma, JC-1 mitochondrial potential fluorescence, higher = more signal.
Assay [19] is described as follows: basal MM1S mitochondrial membrane potential changes, profiling panel, cell-based, JC-1 fluorescence, 24 h, 100 nL compound (AID 1170). Note: test concentration not given here. The note with it: higher = more signal.
Assay [20] in a line: A549 lung cancer cell viability effects, profiling panel, resazurin fluorescence, 24 h, PK04 Diversity Set (AID 1171). Note: test concentration not given here. The note with it: higher = more signal, called active from +8 up or from −8 down. In general terms: Resazurin is reduced to fluorescent resorufin, in cell work by metabolically active cells.

Each structure is given as a SMILES string. Active and inactive are the calls of the source.

Sequence of NADPH oxidase 5 (Homo sapiens) (Q96PH1 whole entry, looked up): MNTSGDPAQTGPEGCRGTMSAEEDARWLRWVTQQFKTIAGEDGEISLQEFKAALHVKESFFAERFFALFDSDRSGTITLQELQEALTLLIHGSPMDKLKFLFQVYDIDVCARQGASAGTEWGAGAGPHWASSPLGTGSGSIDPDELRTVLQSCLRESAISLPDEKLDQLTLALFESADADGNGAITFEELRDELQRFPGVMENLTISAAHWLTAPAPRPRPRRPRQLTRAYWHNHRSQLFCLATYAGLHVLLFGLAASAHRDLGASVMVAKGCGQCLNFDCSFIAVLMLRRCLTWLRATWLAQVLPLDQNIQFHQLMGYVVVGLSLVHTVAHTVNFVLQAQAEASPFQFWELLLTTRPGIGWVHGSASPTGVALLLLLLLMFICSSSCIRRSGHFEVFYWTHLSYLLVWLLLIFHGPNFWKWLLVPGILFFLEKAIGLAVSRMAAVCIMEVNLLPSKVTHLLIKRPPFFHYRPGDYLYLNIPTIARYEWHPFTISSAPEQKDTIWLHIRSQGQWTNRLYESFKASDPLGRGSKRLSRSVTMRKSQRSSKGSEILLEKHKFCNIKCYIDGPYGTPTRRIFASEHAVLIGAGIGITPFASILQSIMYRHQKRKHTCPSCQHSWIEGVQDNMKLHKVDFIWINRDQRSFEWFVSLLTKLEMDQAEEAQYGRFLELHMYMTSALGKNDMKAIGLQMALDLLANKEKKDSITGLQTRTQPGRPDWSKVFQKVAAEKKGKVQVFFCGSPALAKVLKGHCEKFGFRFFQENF

For `C=C(CCCC)C(=O)CC[C@H](OC(=O)c1ccccc1-c1ccccc1C(=O)O)c1ccc(CO)o1`, the z-score in assay [1] was -0.002 (inactive); in assay [3], 1.69 (inactive); in [4], 0.241 (inactive); in [5] it was 1.2 (inactive); in assay [6], 0.16 (inactive); in assay [7], -0.16. The z-score in [8] is 0.333 (inactive); in assay [9], -0.269 (inactive); in [10], -1.15; in [11] it was 0.0743; in assay [12], 0.418; in assay [13] it was -0.862. The z-score in assay [14] was -0.0307; in [15], 0.334; in assay [16] it was -0.373; in assay [17], -0.727 (inactive); in assay [18], -0.658; in assay [19], 0.063. Also, the z-score in [20] is 1.09 (inactive). In [2], this molecule yielded a composite z-score of -0.0984.
For the molecule `[N-]=[N+]=NCc1ccccc1[C@@H]1OC(c2ccc(OCCCO)cc2)=N[C@]1(Cc1ccccc1N=[N+]=[N-])C(N)=O`, the z-score in assay [1] was -0.386 (inactive); in [3] it was 20.5 (active); in [4], 2.68 (inactive); in assay [5], 1.5 (inactive); in assay [6] it was 0.54 (inactive); in assay [7], -0.0826. The z-score in assay [8] is -1.07 (inactive); in assay [9], -0.527 (inactive); in assay [10], 0.12; in assay [11] it was -0.533; in assay [12], 0.306; in [13], 0.0804. Also, the z-score in assay [14] is -1.01; in [15], -2.22; in assay [16], -1.5; in assay [17], -1.92 (inactive); in assay [18] it was -0.918; in [19], -0.0745. For the same molecule, in assay [20], the z-score was -0.139 (inactive). Also, the composite z-score in assay [2] worked out at 0.636.
For `CC(C)[C@H]1COC(=O)N1C(=O)[C@H]1[C@@H](c2ccccc2)N(c2ccccc2)O[C@@H]1C`, the z-score in assay [1] is 1.46 (inactive); in [3], 0.744 (inactive); in assay [4] it was 0.233 (inactive); in [5] it was -0.648 (inactive); in [6], 0.206 (inactive); in [7], 0.958. For the same molecule, the z-score in [8] was -0.515 (inactive); in assay [9], -0.138 (inactive); in assay [10], -2.5; in [11], 0.198; in assay [12], 0.343; in assay [13], 0.612. Besides, the z-score in assay [14] is -0.357; in [15], 0.133; in assay [16] it was 0.941; in [17], 0.997 (inactive); in [18], -0.361; in assay [19], -1.46. Also, the z-score in [20] is 1.72 (inactive). For the same molecule, the composite z-score in [2] is -0.147.
As to `Oc1ccc2cc[n+](Cc3cccc(OC(F)(F)F)c3)cc2c1`, the z-score in [1] is 0.444 (inactive); in assay [3] it was 0.0313 (inactive); in assay [4], -0.0655 (inactive); in assay [5] it was 0.621 (inactive); in assay [6], -0.236 (inactive); in assay [7] it was -0.522. Also, the z-score in [8] is -1.93 (inactive); in assay [9], -0.554 (inactive); in assay [10], -0.3; in [11] it was 0.609; in [12] it was 0.128; in [13], 0.577. The z-score in [14] was 0.683; in assay [15] it was -0.592; in [16] it was 0.303; in assay [17], 0.339 (inactive); in assay [18], 0.593; in assay [19], -0.862. Besides, in assay [20], the z-score was -1.81 (inactive). In assay [2], this molecule returned a composite z-score of -0.606.
For `C=C(CCCC)/C(=C/C[C@@H](OC(=O)c1ccncc1)c1ccc(CO)o1)c1cc(C(=O)OC)ccc1OC`, the z-score in assay [1] is 0.722 (inactive); in assay [3] it was 8.99 (active); in [4], 1.07 (inactive); in assay [5], 2.84 (inactive); in assay [6], 0.454 (inactive); in assay [7] it was 0.739. The z-score in [8] was -0.268 (inactive); in [9], -1.08 (inactive); in [10], -1.52; in [11], 1.25; in assay [12] it was -0.1; in assay [13] it was 0.743. Moreover, the z-score in [14] was -2.63; in [15], -2.58; in assay [16], 0.0818; in assay [17], -0.239 (inactive); in [18] it was -0.812; in assay [19] it was -2.01. Moreover, the z-score in assay [20] was -0.269 (inactive). This molecule also came in with a composite z-score in assay [2] of 0.0263.
On to `CO[C@H]1O[C@H](CO)[C@@H](OC(=O)Nc2ccc3c(c2)OCO3)[C@H](OC(=O)Nc2ccc3c(c2)OCO3)[C@H]1OC(=O)Nc1ccc2c(c1)OCO2`, for which the z-score in [1] is 0.164 (inactive); in [3], 6.86 (inactive); in [4] it was 1.04 (inactive); in assay [5] it was 0.608 (inactive); in assay [6] it was 0.519 (inactive); in assay [7], -0.489. Besides, the z-score in assay [8] is -1.44 (inactive); in assay [9], -0.847 (inactive); in assay [10] it was -1.69; in [11] it was -0.689; in assay [12], -0.121; in assay [13], -1.09. In addition, the z-score is -1.57 in assay [14]; -0.566 in assay [15]; 0.328 in [16]; 0.374 (inactive) in assay [17]; 0.0119 in assay [18]; 0.961 in [19]. Besides, in assay [20], the z-score is 0.38 (inactive). Moreover, the composite z-score in assay [2] worked out at 0.457.
